HSD17B inhib – inhibitors of human HSD17B10 dehydrogenase; hit rate 7.6% among 75,000; Potency, µM (titrated, usually from 57.1 µM), without a hit: at the highest dose activity change, negative = inhibition, hits mostly inhibitors; AID 893; recombinant HSD17B10, NADH fluorescence kinetic; Q99714;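 note: the protocol describes HADH2 (HSD17B10) and not the HSD17B4 of the title; potency is the fitted concentration of half-maximal effect; % is set by controls: 0 for no effect and ±100 for the full control effect; nearly all actives have a fitted effect of over 70% in size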
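His-tagged E. coli-expressed HADH2 at 20 nM in 100 mM Tris-HCl pH 9.0 with 0.01 % Tween-20, preincubated 15 min with compound at room temperature. Reaction with 1 mM NAD+ and 90 uM beta-hydroxybutyryl coenzyme A; NADH fluorescence (360/450 nm) read kinetically over 4 min, last minus first point.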
A350 fluor – compounds fluorescent in Alexa 350 spectral region; AID 590; hit rate 11% among 59,000; max dye-equivalent concentration, M; Compound autofluorescence, 340/450 nm, Alexa 350 dye-equivalents; active compounds read high; in the data active = max dye-equivalent concentration above about 10 nM; inconclusive = mostly about 1.1 nM to 9.6 nM
4MU fluor – compounds fluorescent in 4-MU spectral region; compound autofluorescence, 340/450 nm, 4-MU equivalents; active compounds read high; hit rate 11% among 59,000; max dye-equivalent concentration, M; AID 589; in the data active = max dye-equivalent concentration above about 10 nM; inconclusive = mostly about 1.1 nM to 9.6 nM
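Intrinsic fluorescence at 340/450 nm (ex/em) was read after 15 min at room temperature in pH 8.0, 100 mM Tris. Each compound concentration expressed as 4-MU-equivalent concentration from a six-point 4-MU standard series on each plate.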
CRE Fsk mod – CRE-bla signaling modulation under forskolin stimulation; CHO CRE-bla reporter (cAMP response element driving beta-lactamase), forskolin EC10, beta-lactamase ratio; Potency, µM (top dose mostly 38.2 µM), for inactives: at the highest dose activity change, negative = inhibition, usual class: activators; hit rate 2.5% among 71,000; active = well fitted activation curve with a large enough effect in the signal ratio, with a control signal flat, not every such curve was filed as active; inconclusive = small, poorly fitted or top-dose-only effect, or effect the other way, or a change in a side signal; the % refers to the signal ratio; note: potency is the fitted concentration of half-maximal effect; % of control where 0% means no effect
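Using CellSensor CRE-bla CHO cells in Opti-MEM with 0.5% dialyzed FBS, compounds were titrated with EC10 NKH 477 for 3 h at 37 °C. CCF4 ratio (460/530 nm) gave %Activity; AC50 derived.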
HADH2 inh – HADH2 (human) dehydrogenase inhibition. Potency, µM (highest dose often 57.1 µM), for the others: at the top dose activity change, negative = inhibition, usual class: inhibitors. hit rate 3.4% among 73,000. recombinant HADH2, NADH fluorescence, beta-hydroxybutyryl-CoA. Q99714; note: potency is the fitted concentration of half-maximal effect; % is set by controls: 0 for no effect and ±100 for the full control effect; nearly all actives have a fitted effect of over 60% in size
Target sequence (Q99714 whole entry, looked up, one chain of several): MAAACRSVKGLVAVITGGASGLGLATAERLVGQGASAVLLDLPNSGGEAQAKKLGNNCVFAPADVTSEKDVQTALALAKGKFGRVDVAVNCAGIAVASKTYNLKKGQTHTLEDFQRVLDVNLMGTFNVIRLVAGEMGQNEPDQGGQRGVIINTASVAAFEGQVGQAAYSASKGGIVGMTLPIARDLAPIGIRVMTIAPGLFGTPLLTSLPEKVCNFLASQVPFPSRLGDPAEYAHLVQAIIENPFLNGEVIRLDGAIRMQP
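E. coli-expressed His-tagged HADH2 tested at 20 nM in alkaline Tris buffer (pH 9.0); oxidation of 90 uM beta-hydroxybutyryl-CoA with 1 mM NAD+ tracked fluorimetrically for 4 min.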
AID923 – qHTS Assay for Allosteric/Competitive Inhibitors of Caspase-1: Spectroscopic Profiling in AFC Spectral Region | compound fluorescence, AFC spectral region (405/520 nm) | Potency, µM (titrated, usually from 57.5 µM), for inactives: top-dose fluorescence increase, hits mostly activators | hit rate 1.1% among 75,000 | AID 923, 2007; note: potency is the fitted concentration of half-maximal effect; 0% is about no effect
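Compound autofluorescence profiled at 405 nm ex/520 nm em during kinetic caspase 1 run (50 nM enzyme, 5 uM Ac-WEHD-AFC, HEPES pH 7.5, 10 mM DTT). Titration up to 57 uM; baseline from regression intercept, normalized to AFC standard curve.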
An asterisk follows results filed as active; i = inactive; ? = inconclusive; . = no result given; [ ] = remark or other dose. In the library only some 14% were active in any assay of this set; here they are far more common. Unless noted, calls come from the whole dose curve; as a rule, active = well fitted curve in the direction sought with a large enough effect; inconclusive = small, poorly fitted or top-dose-only effect, or another doubt; inactive = no such curve, though single readings can be large; an effect the other way counts as inactive or inconclusive.

SMILES | HSD17B inhib | A350 fluor | 4MU fluor | CRE Fsk mod | HADH2 inh | AID923
Nc1nc(-n2cnnc2)nn1-c1ccccc1 | 2% | . | . | . | 4% | 3%
O=C(c1cc2ccccc2oc1=O)N1CCN(c2ccc(N3CCOCC3)nn2)CC1 | 21% | . | . | 0% | 0% | 3%
O=C(CC1SC(=NC2CCCCC2)NC1=O)Nc1ccccc1 (stereo unspecified) | -5% | i | i | ? | -9% | 0%
CCOC(=O)CSc1ccc2nnc(-c3ccccc3)n2n1 | 32µM* | . | . | -18% | 18% | -2%
COc1ccc2oc(=O)c(C(=O)N3CCN(C45CC6CC(CC(C6)C4)C5)CC3)cc2c1 | -13% | 3.1e-08M* | 3.4e-08M* | 1% | -2% | 15%
CC1CN(Cc2cc(=O)n3ccsc3n2)CC(C)O1 (stereo unspecified) | 108% | 2e-08M* | 1.4e-08M* | -2% | -6% | 1%
O=c1[nH]c(CN2CCN(C/C=C/c3ccccc3)CC2)nc2ccccc12 | -9% | 1.3e-08M* | 1.2e-08M* | -14% | 8% | -2%
Cc1cc(SCC(=O)N2CCCC2)nc2ccccc12 | 11% | i | i | 1% | 6% | 1%
C#CCCCCCCCCCCCC(O)CC(O)CO (stereo unspecified) | -2% | . | . | . | . | -1%
COC(=O)CN(c1cc(OC)ccc1OC)S(=O)(=O)c1ccc(OC)c(OC)c1 | . | 2.8e-08M* | 2.4e-08M* | . | . | .
CCCCCC(=O)Nc1ccc2oc(-c3cncc(Br)c3)nc2c1 | -22% | 2.2e-08M* | 2.3e-08M* | -4% | ? | 1%
COc1ccc(OC)c(NC(=O)Cn2cc(C#N)c3ccccc32)c1 | -1% | i | i | ? | 5% | -1%
O=C(Nc1ccc(F)cc1)N(Cc1ccco1)Cc1cc2cc3c(cc2[nH]c1=O)OCO3 | 32µM* | 1.3e-07M* | 1.7e-07M* | ? | ? | 0%
COC(=O)c1ccc(CSc2nnc(-c3ccncc3)o2)o1 | 2% | i | i | 7% | 14% | -2%
CCOc1ccc2[nH]c(=O)c(CN(CC3CCCN3CC)C(=O)NCc3ccccc3)cc2c1 (stereo unspecified) | 32µM* | 2.4e-07M* | 2.6e-07M* | ? | -6% | 1%
CC(=O)OC/C=C(C)/C=C/C=C(C)/C=C/C1=C(C)CCCC1(C)C | 40µM* | . | . | -4% | 5% | -3%
COc1ccccc1OCCn1cc(C(=O)c2ccco2)c2ccccc21 | ? | ? | 1.8e-08M* | ? | ? | 3%
CC(C)OCCCNS(=O)(=O)c1ccc2c(c1)oc(=O)n2C | 5% | . | . | -2% | 1% | -1%
CCCN1C(=O)c2cc(C(=O)O)ccc2C1O (stereo unspecified) | -16% | . | . | 0% | -16% | 0%
Cc1ccc(C(=O)CC2(O)C(=O)N(Cc3ccccc3)c3ccccc32)o1 (stereo unspecified) | 3.2µM* | i | i | -8% | -1% | -1%
CC(C)c1nc(N2CCCC2)c(C#N)c2c1CCCC2 | 32µM* | 3.2e-07M* | 3.6e-07M* | ? | ? | 0%
CCN(CC)Cc1cc(C(C)=O)ccc1OCC(C)C | . | i | i | . | . | .
CCOc1ccc(OCC)c(NC(=O)CCn2cccc2)c1 | 6% | . | . | . | -11% | 4%
CC1CCCN(C(=O)Cn2nnc(-c3cccnc3)n2)C1 (stereo unspecified) | 2% | i | i | 6% | 9% | 4%
O=C(CN1CCN(S(=O)(=O)c2ccc(Br)cc2)CC1)Nc1ccc(F)cc1F | -3% | i | i | 5% | 0% | 2%

Compound activity deposited in PubChem by National Center for Advancing Translational Sciences (NCATS).
